The source made the active and inactive calls.
What was measured:
Albumin (Bos taurus) = Albumin (Bos taurus) (UniProt P02769); experiment: bovine serum albumin binders on microarray, profiling panel, artefact control for SMM control protein annotation, biochemical, small-molecule microarray, Alexa647 label, 635/667 nm fluorescence (AID 1118); conditions: BSA-A647 binding, fluorescence 635 nm, higher = more signal;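 also: score merges 667 nm emission intensity and signal-to-noise per printed compound spot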
[1] = small-molecule microarray binders of probe aXIP, primary screen, biochemical, NeuroSMM set, 635/667 nm fluorescence (AID 1119); conditions: higher = more signal, called active from +8 up or from −8 down;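 also: probe is the protein aXip251-270 applied at 1 µg/mL to compound-printed slides; binding of probe to printed compounds measured as 667 nm fluorescence plus signal to noise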
[2] = small-molecule binders of probe aNOTCH3, primary screen, biochemical, small-molecule microarray, 635/667 nm fluorescence (AID 1120); conditions: higher = more signal;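 also: probe is a biotin-tagged antibody raised against NOTCH3 rather than NOTCH3 protein; score merges spot fluorescence near 667 nm with spot signal to noise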
[3] = small-molecule binders of probe aNOTCH2, primary screen, biochemical, small-molecule microarray, 635/667 nm fluorescence (AID 1121); conditions: higher = more signal;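 also: score merges feature fluorescence read at 667 nm with its signal to noise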
[4] = biological target: Carbonic anhydrase 2 (Homo sapiens) (UniProt P00918); experiment: CAII small-molecule binders, profiling panel, biochemical, small-molecule microarray, Alexa647-labelled CAII (AID 1122); conditions: CAII-A647 binding fluorescence, higher = more signal
[5] = COS7 lysate on small-molecule microarray, probe aHis, 635 nm (AID 1123); conditions: COS7 cell lysate, fluorescence, higher = more signal;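 also: z-score combines 667nm fluorescence intensity with signal-to-noise per printed compound spot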
[6] = compound binding in COS7 lysate, probe aLAP1, primary screen, cell lysate, small-molecule microarray (AID 1124); conditions: probe aLAP1, fluorescence, higher = more signal;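 also: lysate comes from COS7 cells expressing LAP1 and is applied at 0.3 µg/mL; score merges spot fluorescence near 667 nm with signal-to-noise over triplicate slides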
Sam68 (KHDRBS1) = experiment: Sam68 small-molecule binders, primary screen, biochemical, small-molecule microarray, 635 nm fluorescence (AID 1125); conditions: small-molecule microarray binding, higher = more signal;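 also: score merges 667 nm channel intensity with signal to noise over triplicate slides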
[7] = tested on: Chordin-like protein 2 (CHRDL2); experiment: CHRDL2 small-molecule binders, primary screen, biochemical, small-molecule microarray, 635 nm fluorescence (AID 1126); conditions: small-molecule microarray binding, fluorescence 635 nm; higher = more signal;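 also: printed compound slides probed with Chrdl2 protein at 4 µg/mL for 1 h at 4 C; score merges 667 nm emission intensity with signal to noise over three replicate slides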
[8] = biological target: Concanavalin-A (Canavalia ensiformis) (UniProt P02866); experiment: ConA small-molecule binders, primary screen, artefact control for SMM control protein annotation, biochemical, small-molecule microarray, Alexa647 label, 635 nm (AID 1127); conditions: ConA-A647 binding fluorescence, higher = more signal;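 also: z combines 667 nm emission intensity with signal-to-noise across three replicate slides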
Concanavalin-A (Canavalia ensiformis), sequence (P02866 whole entry, looked up): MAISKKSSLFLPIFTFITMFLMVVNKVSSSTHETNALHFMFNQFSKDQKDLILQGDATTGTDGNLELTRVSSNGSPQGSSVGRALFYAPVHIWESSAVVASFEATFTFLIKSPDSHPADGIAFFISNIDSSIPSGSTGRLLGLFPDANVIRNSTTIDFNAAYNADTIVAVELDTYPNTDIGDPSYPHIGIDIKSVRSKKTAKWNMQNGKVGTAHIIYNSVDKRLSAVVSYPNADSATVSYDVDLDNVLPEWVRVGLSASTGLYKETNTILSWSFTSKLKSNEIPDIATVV

Albumin (Bos taurus), sequence (P02769 whole entry, looked up): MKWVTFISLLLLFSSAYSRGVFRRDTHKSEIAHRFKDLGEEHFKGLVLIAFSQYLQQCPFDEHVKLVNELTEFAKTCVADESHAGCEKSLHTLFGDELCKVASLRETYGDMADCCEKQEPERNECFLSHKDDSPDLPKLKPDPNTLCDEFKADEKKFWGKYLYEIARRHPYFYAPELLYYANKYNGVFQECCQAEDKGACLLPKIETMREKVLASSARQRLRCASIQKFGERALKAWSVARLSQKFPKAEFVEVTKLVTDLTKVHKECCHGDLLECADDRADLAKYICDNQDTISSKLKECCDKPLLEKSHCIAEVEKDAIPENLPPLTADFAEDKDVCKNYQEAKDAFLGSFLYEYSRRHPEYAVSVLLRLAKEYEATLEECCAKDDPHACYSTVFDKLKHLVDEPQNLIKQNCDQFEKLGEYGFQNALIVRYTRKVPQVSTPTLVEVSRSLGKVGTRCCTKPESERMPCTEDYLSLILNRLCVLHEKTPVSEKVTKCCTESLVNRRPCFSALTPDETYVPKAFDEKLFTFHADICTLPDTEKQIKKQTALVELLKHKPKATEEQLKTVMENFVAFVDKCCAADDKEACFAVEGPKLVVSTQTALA

CN(C)C(=O)[C@@]1(Cc2ccccc2N=[N+]=[N-])N=C(c2ccc(OCCCO)cc2)O[C@H]1c1ccccc1
composite z-score (Albumin (Bos taurus)): 0.897
composite Z-score [1]: 2.37 (inactive)
composite z-score [2]: 0.484
composite z-score [3]: 0.369
composite z-score [4]: 0.681
composite z-score [5]: 2.76
composite z-score [6]: 1.13
composite z-score (Sam68 (KHDRBS1)): 1.31
composite z-score [7]: -0.699
composite z-score [8]: 1.18

COCCOC(=O)N1C(=O)[C@@]2(c3cc(C#CC4(O)CCCCCC4)ccc31)[C@H](c1ccc(OCCO)cc1)N1[C@H](c3ccccc3)[C@H](c3ccccc3)OC(=O)[C@H]1[C@@H]2C(=O)Nc1nc2ccccc2s1
composite z-score (Albumin (Bos taurus)): 0.729
composite Z-score [1]: 0.526 (inactive)
composite z-score [2]: 0.5
composite z-score [3]: -0.0009
composite z-score [4]: 0.161
composite z-score [5]: 0.804
composite z-score [6]: 0.388
composite z-score (Sam68 (KHDRBS1)): 1.3
composite z-score [7]: 0.58
composite z-score [8]: 1.11

COCC1C2CC[C@H]3C(OCc4ccc(OC)cc4)OC[C@]4(C)[C@H]3C2=C(CN4C(=O)OC(C)(C)C)[C@H](C)C1COC (stereo not given in full)
composite z-score (Albumin (Bos taurus)): 1
composite Z-score [1]: 0.709 (inactive)
composite z-score [2]: 0.249
composite z-score [3]: -0.182
composite z-score [4]: 0.796
composite z-score [5]: 2.82
composite z-score [6]: 0.534
composite z-score (Sam68 (KHDRBS1)): 1.3
composite z-score [7]: -0.355
composite z-score [8]: 1.15

CN(C)C(=O)[C@]1(CCS(=O)(=O)c2ccccc2)N=C(c2ccc(OCCCO)cc2)O[C@@H]1c1ccccc1
composite z-score (Albumin (Bos taurus)): 0.907
composite Z-score [1]: 0.462 (inactive)
composite z-score [2]: 0.201
composite z-score [3]: -0.0676
composite z-score [4]: 0.769
composite z-score [5]: 2.99
composite z-score [6]: 0.565
composite z-score (Sam68 (KHDRBS1)): 1.3
composite z-score [7]: -0.0707
composite z-score [8]: 0.937

C=C(/C(=C/C[C@H](OC(=O)c1ccncc1)c1ccccc1OCCO)c1cnc2ccccc2c1)C(C)C
composite z-score (Albumin (Bos taurus)): 0.706
composite Z-score [1]: 0.0746 (inactive)
composite z-score [2]: 0.145
composite z-score [3]: -0.126
composite z-score [4]: 0.566
composite z-score [5]: 0.443
composite z-score [6]: 0.0737
composite z-score (Sam68 (KHDRBS1)): 1.31
composite z-score [7]: 1.18
composite z-score [8]: 1.19

COCCOC(=O)N1C(=O)[C@@]2(c3cc(C#CC4=CCCCC4)ccc31)[C@H](c1ccc(O)cc1)N1[C@H](c3ccccc3)[C@H](c3ccccc3)OC(=O)[C@H]1[C@@H]2C(=O)NC[C@H](O)c1ccccc1
composite z-score (Albumin (Bos taurus)): 0.613
composite Z-score [1]: 0.225 (inactive)
composite z-score [2]: 0.158
composite z-score [3]: -0.148
composite z-score [4]: 0.27
composite z-score [5]: 1.68
composite z-score [6]: 1.02
composite z-score (Sam68 (KHDRBS1)): 1.3
composite z-score [7]: 0.642
composite z-score [8]: 0.935

O=C1c2ccccc2[C@](Cc2ccccc2I)(C(=O)NC2CC2)[C@H](c2ccc(CO)cc2)N1Cc1ccccc1C(F)(F)F
composite z-score (Albumin (Bos taurus)): 0.502
composite Z-score [1]: 0.0029 (inactive)
composite z-score [2]: 0.134
composite z-score [3]: -0.0986
composite z-score [4]: 0.66
composite z-score [5]: 1.88
composite z-score [6]: 0.43
composite z-score (Sam68 (KHDRBS1)): 0.456
composite z-score [7]: -0.941
composite z-score [8]: 0.847

CC(CO)N1C(=O)[C@@H]2[C@H]3C(=O)OCC=C[C@H]3OC23C=CCN(c2ccc(Cl)cc2)C(=O)[C@@H]13 (stereo not given in full)
composite z-score (Albumin (Bos taurus)): -1.68
composite Z-score [1]: -0.243 (inactive)
composite z-score [2]: -0.454
composite z-score [3]: -0.161
composite z-score [4]: 0.935
composite z-score [5]: -0.224
composite z-score [6]: -0.191
composite z-score (Sam68 (KHDRBS1)): -0.598
composite z-score [7]: -2.12
composite z-score [8]: -2.16

Cc1ccc([C@H]2C(C(=O)O)=C[C@@H](C(C)(C)C)N2S(=O)(=O)c2ccc(C)cc2)cc1
composite z-score (Albumin (Bos taurus)): 0.966
composite Z-score [1]: 0.0172 (inactive)
composite z-score [2]: 0.305
composite z-score [3]: 0.0746
composite z-score [4]: 0.531
composite z-score [5]: 1.99
composite z-score [6]: 0.868
composite z-score (Sam68 (KHDRBS1)): 1.31
composite z-score [7]: -0.202
composite z-score [8]: 1.21

COCCCNC(=O)[C@@]1(Sc2ccc(C)cc2)CC(=O)N(C(C)C)[C@@H]1c1ccc(CO)cc1I
composite z-score (Albumin (Bos taurus)): -0.622
composite Z-score [1]: 0.525 (inactive)
composite z-score [2]: 0.0062
composite z-score [3]: -0.164
composite z-score [4]: 0.763
composite z-score [5]: 1.4
composite z-score [6]: 0.427
composite z-score (Sam68 (KHDRBS1)): 0.462
composite z-score [7]: -0.825
composite z-score [8]: 0.413

C=C(COC)C(=O)CC[C@H](OC(C)=O)c1ccc(OCCO)cc1
composite z-score (Albumin (Bos taurus)): -0.0592
composite Z-score [1]: -0.308 (inactive)
composite z-score [2]: -0.0362
composite z-score [3]: -0.0971
composite z-score [4]: 0.549
composite z-score [5]: 0.523
composite z-score [6]: 2.46
composite z-score (Sam68 (KHDRBS1)): 0.666
composite z-score [7]: 0.569
composite z-score [8]: 0.488

CC(C)C(CO)N1C(=O)[C@@H]2[C@H]3C(=O)OCC=C[C@H]3OC23C=CCN(C(C)(C)C)C(=O)[C@@H]13 (stereo not given in full)
composite z-score (Albumin (Bos taurus)): -0.0498
composite Z-score [1]: -0.343 (inactive)
composite z-score [2]: -0.252
composite z-score [3]: -0.168
composite z-score [4]: 0.409
composite z-score [5]: -0.843
composite z-score [6]: -0.495
composite z-score (Sam68 (KHDRBS1)): -1.41
composite z-score [7]: -0.109
composite z-score [8]: 0.0282

CC(=O)NCCCC[C@@H]1NC(=O)[C@@H]2C[C@H](C(=O)NCCCCCCN)[C@H](c3cccc(OCCO)c3)N2C1=O
composite z-score (Albumin (Bos taurus)): 0.851
composite Z-score [1]: 0.801 (inactive)
composite z-score [2]: -0.0682
composite z-score [3]: -0.149
composite z-score [4]: 0.779
composite z-score [5]: 1.72
composite z-score [6]: 1.89
composite z-score (Sam68 (KHDRBS1)): 1.12
composite z-score [7]: -0.878
composite z-score [8]: 1.12

COc1ccc([Si](C)(C)[C@H]2[C@H](CCO)O[C@@]3(C(=O)N(Cc4ccc(N5C(=O)c6ccccc6Oc6ccccc65)cc4)c4ccccc43)[C@@H]2C)cc1
composite z-score (Albumin (Bos taurus)): -0.0162
composite Z-score [1]: -0.291 (inactive)
composite z-score [2]: -0.0212
composite z-score [3]: -0.204
composite z-score [4]: 0.0539
composite z-score [5]: 0.648
composite z-score [6]: -0.299
composite z-score (Sam68 (KHDRBS1)): -0.652
composite z-score [7]: -0.348
composite z-score [8]: -0.352

Cc1ccccc1C(O)C1C=CC2C(=O)NC(=O)C2N1Nc1ccc(Cl)cc1Cl (stereo not given)
composite z-score (Albumin (Bos taurus)): 0.709
composite Z-score [1]: 1.42 (inactive)
composite z-score [2]: -0.0653
composite z-score [3]: -0.0453
composite z-score [4]: 0.558
composite z-score [5]: 2.4
composite z-score [6]: 1.1
composite z-score (Sam68 (KHDRBS1)): 0.965
composite z-score [7]: 0.291
composite z-score [8]: 0.814

C=C(C(=O)CC[C@H](OC(=O)c1ccccc1-c1ccccc1C(=O)O)c1ccccc1OCCO)C(C)C
composite z-score (Albumin (Bos taurus)): 0.0198
composite Z-score [1]: 0.292 (inactive)
composite z-score [2]: -0.0035
composite z-score [3]: -0.176
composite z-score [4]: 0.52
composite z-score [5]: 0.559
composite z-score [6]: -0.0566
composite z-score (Sam68 (KHDRBS1)): 0.974
composite z-score [7]: 0.0958
composite z-score [8]: -0.138

O=C1OCC=C[C@H]2OC34C=CCN(c5ccc6ccccc6c5)C(=O)[C@H]3N(CCCCCO)C(=O)[C@@H]4[C@@H]12 (stereo not given in full)
composite z-score (Albumin (Bos taurus)): 0.712
composite Z-score [1]: -0.834 (inactive)
composite z-score [2]: -0.292
composite z-score [3]: -0.0176
composite z-score [4]: 0.309
composite z-score [5]: 1.25
composite z-score [6]: -0.148
composite z-score (Sam68 (KHDRBS1)): -0.702
composite z-score [7]: -1.27
composite z-score [8]: -0.388
